From PubChem BioAssay (NCATS)
Inconclusive results are not listed. A number with no mark means an inactive call. Calls come from the whole dose curve; as a rule, active = well fitted inhibition curve with a large enough effect; inconclusive = small, poorly fitted or top-dose-only effect; inactive = flat fitted curve, though single readings scatter.

target: Calcium and integrin-binding protein 1 (Homo sapiens) (UniProt Q99828); test: Primary qHTS for Identification of Calcium Integrin Binding Protein 1 (CIB1) Competitor (AID 1508620); conditions: CIB1-GST / FITC-alphaIIb peptide fluorescence polarization; series mostly up to 114 µM; activity change, negative = inhibition: at the top concentration; note: top concentration of the series differs between compounds
Procedure, shortened: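 Fluorescence polarization competition: GST-tagged CIB1 (1 uM final) preincubated with compound 15 min at room temperature, then FITC-labelled alphaIIb peptide (100 nM final) added. After 15 min at room temperature, polarization read at Ex 480/Em 540.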
% is set by controls: 0 for no effect and ±100 for the full control effect.

Calcium and integrin-binding protein 1 (Homo sapiens), sequence (Q99828 whole entry, looked up): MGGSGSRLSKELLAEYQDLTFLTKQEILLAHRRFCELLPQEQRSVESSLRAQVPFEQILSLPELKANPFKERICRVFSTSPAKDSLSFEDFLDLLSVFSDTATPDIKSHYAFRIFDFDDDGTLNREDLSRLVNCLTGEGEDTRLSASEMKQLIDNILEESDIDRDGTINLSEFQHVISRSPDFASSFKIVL

Row | SMILES | activity change, negative = inhibition
1 | C=CC(C)(C)c1[nH]c2ccccc2c1C[C@@H]1NC(=O)[C@H](Cc2c[nH]c3ccccc23)NC1=O | -7.02% [at 57.7 µM]
2 | CC1(C)CC[C@]2(C(=O)O[C@@H]3O[C@H](CO)[C@@H](O)[C@H](O)[C@H]3O)CC[C@]3(C)C(=CCC4[C@@]5(C)C[C@@H](O)[C@H](O)[C@@](C)(CO)C5CC[C@]43C)C2[C@@H]1O (stereo not given in full) | 1.26% [at 30.2 µM]
3 | COc1ccc(C2(O)c3ccccc3NC(=O)C2O)cc1 (stereo not given) | -1.37%
4 | COc1cc(C2c3cc4c(c(O)c3CC(CO)C2C(=O)O)OCO4)cc(OC)c1O (stereo not given) | -1.28% [at 57.7 µM]
5 | COc1c(C)c(OCC(O)C(C)(C)O)cc2c1COC2=O (stereo not given) | 2.2%
6 | C=C1C(=O)O[C@@H]2/C=C(\C)C(=O)/C=C/[C@](C)(O)C[C@@H](OC(=O)C(C)C)[C@@H]12 | -5.18% [at 57.7 µM]
7 | CC(=O)NC[C@H]1CN(c2ccc(N3CCN(C(=O)CO)CC3)c(F)c2)C(=O)O1 | 4.85%
8 | COc1ccc2nc(S(=O)(=O)Cc3ncc(C)c(OC)c3C)[nH]c2c1 | -3.71%
9 | CC(CCC1(O)OC2CC3C4CCC5CC(O[C@@H]6O[C@H](CO)[C@@H](O)[C@H](O)[C@H]6O[C@@H]6O[C@@H](C)[C@H](O)[C@@H](O)[C@H]6O)C(O)CC5(C)C4CCC3(C)C2C1C)CO[C@@H]1O[C@H](CO)[C@@H](O)[C@H](O)[C@H]1O (stereo not given in full) | -0.336% [at 30.2 µM]
10 | Cc1[nH]c2ccccc2c1CCNC(=O)c1ccccc1F | 2.46%
11 | CC1(C(=O)O)CCCC2(C)C3CCC4CC3(CCC12)CC4=O (stereo not given) | 3.97%
12 | CO[C@H]1/C=C\O[C@@]2(C)Oc3c(C)c(O)c4c(O)c(c5c(nc6cc(C)ccn65)c4c3C2=O)NC(=O)/C(C)=C\C=C/[C@H](C)[C@H](O)[C@@H](C)[C@@H](O)[C@@H](C)[C@H](OC(C)=O)[C@@H]1C | -6.92%
13 | C[C@@H]1O[C@@H](O[C@H]2[C@H](O[C@H]3[C@H](O[C@H]4CC[C@@]5(C)C(CC[C@]6(C)C5CC=C5[C@@H]7CC(C)(C)C[C@@H](O)[C@]7(C)CC[C@]56C)[C@@]4(C)CO)O[C@H](C(=O)O)[C@@H](O)[C@@H]3O)OC[C@H](O)[C@@H]2O)[C@H](O)[C@H](O)[C@H]1O (stereo not given in full) | 2.13% [at 30.2 µM]
14 | OC[C@H]1O[C@@H](Oc2ccccc2)[C@H](O)[C@@H](O)[C@@H]1O | -3.81%
15 | O=C(O)c1cc(I)ccc1NC(=O)[C@H](Cc1ccccc1)NCc1ccccc1 | -12.5%
16 | CC1=CCC2C(C)(C)CCC[C@]2(C)[C@@]12CC[C@](C)(CC(=O)O)O2 (stereo not given in full) | 0.256% [at 57.7 µM]
17 | CC(=O)c1ccc2c(c1)C(O)C(C(C)(C)O)O2 (stereo not given) | -4.68%
18 | CC(C)=CCC/C(C)=C/CCC1(C)Oc2c(c(O)cc3c2CN(C(CCC(=O)O)C(=O)O)C3=O)CC1O (stereo not given) | -1.16% [at 57.7 µM]
19 | CCOC(=O)c1sc(NC(=O)[C@H](C(C)C)n2c(=O)[nH]c3ccccc3c2=O)nc1C | -3.78%
20 | CCCCNc1ncc2c(-c3ccc(F)cc3)nn(CC3CCC(N)CC3)c2n1 (stereo not given) | -5.27% [at 57.7 µM]

Row | SMILES | activity change, negative = inhibition
21 | CC(=O)OC1C[C@]2(C)C(O)CC(C)=C[C@H](OC(=O)c3ccc(O)cc3)C2[C@]1(O)C(C)C (stereo not given in full) | 1.35% [at 57.7 µM]
22 | CON(C)C(=O)[C@H](O)[C@H](Cc1ccccc1)NC(=O)c1cc2cc(Cl)ccc2[nH]1 | -6.29%
23 | COC(=O)CC(O)C1OC(c2ccccc2)C(O)C1O (stereo not given) | 2.15%
24 | CC/C=C\CCO[C@@H]1O[C@H](CO[C@@H]2OC[C@H](O)[C@H](O)[C@H]2O)[C@@H](O)[C@H](O)[C@H]1O | -1.32% [at 57.7 µM]
25 | Cc1cc(C)cc(C(=O)NOCCCCCC(=O)NO)c1 | 1.54%
26 | N#Cc1ccc(C(=O)N2CCC3(CC2)N=C(N)c2c(F)ccc(F)c2N3)cn1 | -2.06%
27 | C=C1C(O)C[C@@H]2C(C(=O)O)=CO[C@@H](O[C@@H]3O[C@H](CO)[C@@H](O)[C@H](O)[C@H]3OC(=O)c3ccc(O)cc3)[C@H]12 (stereo not given in full) | 2.81% [at 57.7 µM]
28 | O=C(O)c1ccc(OC2OC(CO)C(O)C(O)C2O)cc1 (stereo not given) | -5.28%
29 | CC1CCC23COC(=O)C2=CC(O)CC3C1(C)CCC1=CC(O)OC1=O (stereo not given) | 0.859% [at 57.7 µM]
30 | O=C1C=CC2OC(c3ccccc3)C(O)C2O1 (stereo not given) | -8.79%
31 | CC12CCC3c4ccc(O)cc4CCC3C1CC(OC1OC(C(=O)O)C(O)C(O)C1O)C2O (stereo not given) | 0.174%
32 | CC(C)(C)NC(=O)[C@@H](c1cccnc1)N(C(=O)c1ccco1)c1ccc(C(C)(C)C)cc1 | -6.54%
33 | COC(=O)CC(O)CC(O)/C=C/c1c(C)ccc2c1C(O)CC(C)C2 (stereo not given) | 1.02% [at 57.7 µM]
34 | COC1/C=C/C(C)(O)C(SCC(N)C(=O)O)CC(=O)OC(C)C(C)CC/C=C/1C (stereo not given) | -5.29% [at 57.7 µM]
35 | C[C@@H]1C(=O)O[C@H]2[C@H](O)C34[C@H]5C[C@@H](C(C)(C)C)C36[C@@H](OC(=O)[C@@H]6O)O[C@@]4(C(=O)O5)[C@@]12O (stereo not given in full) | 0.526% [at 57.7 µM]
36 | C#CCN(Cc1cc2c(=O)[nH]c(C)nc2cc1Br)c1ccc(C(=O)NCc2cccnc2)cc1 | 28.8%
37 | Cc1onc(C(=O)N2CCN(C(c3ccc(Cl)cc3)c3ccc(Cl)cc3)CC2)c1[N+](=O)[O-] | 1.2%
38 | CC[C@@H](O)C[C@@H]1C(C)=C[C@@H]2CCCC[C@@H]2[C@@]1(C)C(=O)O | -0.914%
39 | CC1=C2C[C@H]3O[C@@]3(C)CCC3O[C@@]3(C)C[C@@]2(O)OC1=O (stereo not given in full) | 3.52%
40 | C=CC(=O)Nc1cc(Nc2nccc(-c3c[nH]c4ccccc34)n2)c(OC)cc1N(C)CCN(C)C | -13.1%
